The list is not random: actives were taken first. Their share in the collection is about 2.7%.
Env fusion inh – HIV envelope-mediated fusion inhibition | HeLa-JRFL Env/CEM21 cell fusion, luciferase | inhibition, % at 12.3 µM | hit rate 1.1% among 360,000 | AID 651610;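 active = mean replicate inhibition score of at least 50 and every replicate individually at or above 50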;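 also: 0% = plate neutral controls and 100% = maraviroc near 300 nM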
INS-1E GSIS act – GLuc luminescence reporter in INS-1E cells, primary screen for activators of glucose-dependent secretion of insulin. INS-1E GLuc reporter insulin secretion, 2-3 h. activation, % at 16.6 µM. hit rate 0.61% among 370,000. AID 743287;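 active = lowest replicate activation of at least 40%, so every replicate reaches that level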;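 also: 0% = median of neutral control wells and 100% = median of IBMX positive control wells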
EWS-Fli inh – EWS/Fli transcriptional activity inhibition; A673 NR0B1-luciferase reporter, viability-normalised; inhibition, % at 12.6 µM; AID 651661; hit rate 0.67% among 350,000;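 active = mean inhibition of at least 50% after viability correction, with every replicate also passing that limit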;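 also: firefly luciferase signal divided by Alamar Blue viability fluorescence both relative to DMSO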
F508del corr – correctors of CFTR F508del function in bronchial epithelial cells; activity (quench increase), % at 7.58 µM; hit rate 0.36% among 350,000; CFBE cells, YFP halide quenching; stimulated with forskolin plus potentiator P3; % fluorescence drop versus neutral controls;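 active = mean added fluorescence quench of at least 8% versus neutral control, with both replicates also reaching 8%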;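 also: cells transiently co-express mutant CFTR-F508del with the halide-sensitive YFP; corrector assay measuring rescue of mutant channel to the surface after 24 h compound exposure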
PGC1a acetyl inh – lowers PGC1a acetylation signal in U2OS cells | AID 651687 | AlphaScreen anti-acetyl-lysine; with virally co-expressed GCN5 acetyltransferase | hit rate 0.17% among 350,000 | inhibition, % at 15.6 µM;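 active = every replicate shows inhibition of at least 40%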;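 also: 0% = neutral control wells and 100% = positive control wells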
PAX8 inh HTS – lowers PAX8-driven luciferase in RMG-I cells | RMG-I TPO-luciferase reporter, SteadyGlo, 24 h | inhibition, % at 12.6 µM | hit rate 1.2% among 360,000 | AID 652154;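 active = mean replicate inhibition at least 60% with every replicate also reaching 60%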;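 also: luciferase light reporting Pax8 driven TPO promoter activity; plate controls were median of neutral control wells for no effect and mitoxantrone controls for full effect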
* = called active by the depositor; u = inconclusive; x = not tested or not shown; [ ] = remark or other dose.

SMILES	Env fusion inh	INS-1E GSIS act	EWS-Fli inh	F508del corr	PGC1a acetyl inh	PAX8 inh HTS
CC=Cc1ccc2n(c1=O)C[C@@H]1[C@@H](CO)[C@H](C(=O)N3CCC(Cc4ccccc4)CC3)N(C)[C@H]21 (mixture of isomers)	25[16.7 µM]	-9	-1	x	x	x
Cc1ccc2c(c1)COc1c3ccc(C(=O)O)cc3nn1-2	-7	11	5	1	x	65*
COc1cccc(C2=NOC(C(=O)NCc3ccccc3)C2)c1 (configuration not stated)	-74	-4	x	x	-2	x
Cc1nnc(NC(=O)C2CCCCC2)s1	65*	x	x	x	x	x
CCN1C(=O)[C@@H]2[C@@H](c3ccc(-c4ccc(Cl)c(Cl)c4)c(OC)c3)N3CCC[C@@]3(C(=O)OC)[C@@H]2C1=O	-1	x	4	3	x	70*
C#CC[N+](C)(C)CCCCCCCCCC	1	x	6	x	-12	20
C=C(C)c1cccc(C(C)(C)NC(=O)N2CCN(c3ccccc3OC)CC2)c1	x	-30	18	0	-4	106*
CN(C)c1ccc(NC(=S)NCC2CCCO2)cc1 (configuration not stated)	x	2	-26	0	x	65*
CC(C)NC(=O)N(C)C[C@H]1OCCCC[C@@H](C)Oc2ccc(NC(=O)CCC(F)(F)F)cc2C(=O)N([C@@H](C)CO)C[C@H]1C	-7[16.7 µM]	19	x	-2	4	11
COc1ccc(CNC(=O)CCS(=O)(=O)c2ccc3c(c2)NC(=O)C(C)S3)cc1 (configuration not stated)	6	9	-1	1	x	0
Nc1cc(=O)[nH]c(SCCSc2ccc(F)cc2)n1	66*	5	1	1	6	-25
CCc1ccc(OCC(=O)NC(NC(=S)Nc2ccccc2C)C(Cl)(Cl)Cl)cc1 (configuration not stated)	x	x	22	2	-20	116*
O=C1ON=C(c2ccccc2)/C1=C/c1ccc(OS(=O)(=O)c2ccccc2)cc1	x	2	-6	-1	x	108*
C[C@@H]1CN([C@H](C)CO)S(=O)(=O)c2ccc(C#Cc3ccccc3F)cc2O[C@H]1CN(C)C(=O)Cc1ccccc1	15[16.7 µM]	-33	10	4	4	u
CC(=O)N1c2ccccc2N(Cc2ccc(C)cc2C)C(=O)C1(C)C	-52	6	54*	2	-25	27
O=C(O)CC1SC(=Nc2ccccc2)N(c2ccccc2)C1=O (configuration not stated)	x	x	x	x	-1	x
CNC[C@H](O)c1cccc(O)c1	27	-30	-1	-1	7	4
O=C(C[C@H]1CC[C@@H](NC(=O)C2CCOCC2)[C@@H](CO)O1)NCc1ccccc1Cl	10[16.7 µM]	0	6	-1	6	12
c1ccc2c(N3CCCCC3)ncnc2c1	70*	x	x	x	-6	x
Cc1ccccc1-n1c(=O)n(Cc2ccccc2)c(=O)c2[nH]cnc21	-8	x	13	2	x	-24
CCc1n[nH]c(=S)n1/N=C/C(C)=C\c1ccccc1	56*	8	23	-1	x	-9
C/C(=N\NC(=O)c1cc(C)[nH]n1)c1ccc(-c2ccccc2)cc1	-82	-12	-50	-1	79*	-70
Cc1cc(/C=C2\Sc3ccccc3N2C)cc(C)[n+]1CC1CCCO1 (configuration not stated)	15	-24	47	2	7	78*
O=P(NC1CCCCC1)(c1ccccc1)c1ccccc1	-7	16	-2	0	-5	-2
N#C[C@H]1[C@@H](c2ccccc2C2=CCCCC2)[C@H](CO)N1C(=O)Cc1ccncc1	x	15	-2	2	x	x
SMILES	Env fusion inh	INS-1E GSIS act	EWS-Fli inh	F508del corr	PGC1a acetyl inh	PAX8 inh HTS
C[C@@H]1CCCCO[C@@H](CN(C)Cc2ccc(Cl)c(Cl)c2)[C@H](C)CN([C@@H](C)CO)C(=O)c2cc(NC(=O)Nc3cccc4ccccc34)ccc2O1	15[16.7 µM]	3	3	-2	-13	18
O=C(c1ccc2c(c1)OCO2)N1CCc2ccccc21	-5	13	-27	2	x	-38
CCCOc1ccc(/C=N/Nc2cc(N3CCOCC3)ncn2)c(O)c1	67*	7	15	1	x	54
Cc1ccc[n+](CC(=O)Nc2cc(C(F)(F)F)ccc2Cl)c1	x	27	x	x	-5	x
COc1ccc2c3c(n(C)c2c1)[C@H](CO)N(C(=O)Nc1ccc(F)cc1)CC31CCN(S(=O)(=O)c2cccs2)CC1	x	22	12	1	6	x
O=C(Nc1ccc([N+](=O)[O-])cc1)Nc1ccc(OC(F)F)c(Cl)c1	43	174*	x	x	x	83*
O=c1c2ccccc2nnn1CCc1ccccc1	-14	3	-24	1	-6	-73
COc1ccc(S(=O)(=O)NC2CCCCC2)cc1C	x	43*	14	2	-12	x
Cc1nc(N)c(C#N)c(-c2cccnc2)c1C	u	48*	x	x	18	-21
c1ccc(-n2ncc3c(N4CCCCC4)ncnc32)cc1	1	3	75*	0	0	21
Cc1cc(-n2c(SCC(=O)NCCC3=CCCCC3)nc3n[nH]c(C)c3c2=N)ccc1Cl	9	-6	x	0	-12	88*
CCN(C[C@H]1N[C@@](Cc2ccccc2)(C(=O)OC)[C@H]2C(=O)N(Cc3ccccc3)C(=O)[C@@H]12)C(=O)c1ccc(F)cc1	-115	-13	2	4	-2	25
COc1ccc(CN(C)C[C@H]2OCCCC[C@H](C)Oc3ccc(NS(=O)(=O)c4ccc(Cl)cc4)cc3C(=O)N([C@H](C)CO)C[C@H]2C)cc1	40[16.7 µM]	-35	12	1	-17	65*
C[C@@H]1CN([C@H](C)CO)C(=O)c2cc(NC(=O)C3CCCCC3)ccc2O[C@@H](C)CCCCO[C@@H]1CN(C)S(=O)(=O)c1ccc(F)cc1	-3[16.7 µM]	-14	0	-3	2	8
COc1ccccc1Cc1c(-c2ccc(Cl)cc2)nc2ccc(Br)cn12	-85	0	-56	10*	3	-71
CCCNC(=O)c1ccccc1NC(=O)COc1ccc(OC)cc1	-27	57*	x	x	-4	x
C[C@H](CO)N1C[C@H](C)[C@H](CN(C)C(=O)Nc2ccc(C(F)(F)F)cc2)Oc2c(NC(=O)Nc3ccc4c(c3)OCO4)cccc2C1=O	2[16.7 µM]	-2	-6	6	11	x
COc1ccc(CCNC(=O)COC(=O)COc2ccc(Cl)cc2)cc1OC	5	30	-2	x	x	7

Screens (PubChem)
